This note sets out measurements from PubChem BioAssay (EPA / NIEHS).

Structures are written as SMILES. Results filed as inconclusive are left out. A structure can be active in one record and inactive in another. Calls of active or inactive are those of the source. Rule for the calls, unless noted: active = hit-call score of the fitted dose curve at least 0.9, where 1 is the maximum; inactive = score below 0.9.

Assay [1] can be described thus: BSK_SAg_PBMCCytotoxicity: PBMC Cytotoxicity Assessment in the BioMAP Diversity Plus: SAg Assay (AID 2283093).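 For AC50: PBMC superantigen activated with SEB plus TSST-1 one hour after compound addition.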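 Note: PBMC viability measured as Alamar Blue reduction fluorescence at 546/580 nm; fitted both ways against DMSO so a hit may be loss or gain of signal.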 The note with it: primary human HUVEC with PBMC. A digest of the protocol: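 Alamar Blue reduction (6 h, ex/em 546/580 nm) read after 90 h culture of PBMC pre-dosed 1 h then stimulated with SEB plus TSST-1, 20 ng/mL each. Gain or loss of signal fitted relative to DMSO.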

Read-out in assay [2]: Interleukin-8 (IL8), CXCL8 (gene 3576)
Nature of the assay: BSK_SAg_IL8: BioMAP Diversity Plus: SAg Assay for Interleukin-8 (IL8) Biomarker Activity (AID 2283094). Particulars: primary human HUVEC with PBMC; actives raise or lower the signal. A digest of the protocol:
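Chemicals were dosed onto a human endothelial–PBMC co-culture, and IL-8 was quantified by ELISA after 24 h. Both increases and decreases were fitted relative to DMSO.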

The nature of assay [3]: BSK_SAg_Proliferation: Cell Proliferation Assessment in the BioMAP Diversity Plus: SAg Assay (AID 2283095).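 Note: relative cell number as total protein by SRB absorbance in sub-confluent culture.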 The note with it: primary human HUVEC with PBMC. A digest of the protocol: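 Absorbance of sulforhodamine B at 560 nm reports total protein in a human vascular endothelial/PBMC co-culture after 96 h chemical exposure. Gain or loss of signal is fitted in both directions against DMSO.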

Assay [4] is described as follows: BSK_SAg_SRB: Viability Assessment in the BioMAP Diversity Plus: SAg Assay (AID 2283096).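 Note: cells read one day after compound addition; hits may be either gain or loss of signal compared with DMSO.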 Particulars: primary human HUVEC with PBMC. A digest of the protocol:
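SRB absorbance at 560 nm served as the viability read-out. Cells (HUVEC plus peripheral blood mononuclear cells) were TCA-fixed and stained 24 h post-dosing; activity fitted in both directions against DMSO controls.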

Assay [5] concerns the target human CYP1A1, CYP1A1 (gene 1543) (UniProt P04798). Nature of the assay: NVS_ADME_hCYP1A1: NovaScreen (NVS) CYP450-related Enzyme Activity (ADME) Assay for human CYP1A1 (AID 2283100; active = hit-call score of the fitted dose curve at least 0.9, where 1 is the maximum). A digest of the protocol:
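Compounds first went through duplicate single-concentration testing at 10 uM against purified CYP1A1. Those passing a threshold such as 30% inhibition entered singleton dose-response, highest concentration 20 uM. Signal was fluorescence measured after 1 hour.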

The target in assay [6] is human CYP2B6, CYP2B6 (gene 1555) (UniProt P20813). Briefly: NVS_ADME_hCYP2B6: NovaScreen (NVS) CYP450-related Enzyme Activity (ADME) Assay for human CYP2B6 (AID 2283101; active = hit-call score of the fitted dose curve at least 0.9, where 1 is the maximum). A digest of the protocol:
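Recombinant human CYP2B6 with fluorogenic substrate, read by fluorescence intensity 1 h after dosing. Primary screen in duplicate at 10 uM, actives followed in concentration series; signal loss relative to acetonitrile control.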

Assay [7] deals with human CYP2D6, CYP2D6 (gene 1565) (UniProt P10635). Briefly: NVS_ADME_hCYP2D6: NovaScreen (NVS) CYP450-related Enzyme Activity (ADME) Assay for human CYP2D6 (AID 2283107; active = hit-call score of the fitted dose curve at least 0.9, where 1 is the maximum). A digest of the protocol: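 Compounds were first tested in duplicate at 10 uM against recombinant enzyme produced in insect cells, with substrate turnover measured by fluorescence after 1 hour. Decreased signal, referenced to acetonitrile vehicle, was taken as reduced enzyme activity. Active chemicals went on to concentration-response testing.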
Sequence of human CYP2D6, CYP2D6 (gene 1565) (P10635 whole entry, looked up): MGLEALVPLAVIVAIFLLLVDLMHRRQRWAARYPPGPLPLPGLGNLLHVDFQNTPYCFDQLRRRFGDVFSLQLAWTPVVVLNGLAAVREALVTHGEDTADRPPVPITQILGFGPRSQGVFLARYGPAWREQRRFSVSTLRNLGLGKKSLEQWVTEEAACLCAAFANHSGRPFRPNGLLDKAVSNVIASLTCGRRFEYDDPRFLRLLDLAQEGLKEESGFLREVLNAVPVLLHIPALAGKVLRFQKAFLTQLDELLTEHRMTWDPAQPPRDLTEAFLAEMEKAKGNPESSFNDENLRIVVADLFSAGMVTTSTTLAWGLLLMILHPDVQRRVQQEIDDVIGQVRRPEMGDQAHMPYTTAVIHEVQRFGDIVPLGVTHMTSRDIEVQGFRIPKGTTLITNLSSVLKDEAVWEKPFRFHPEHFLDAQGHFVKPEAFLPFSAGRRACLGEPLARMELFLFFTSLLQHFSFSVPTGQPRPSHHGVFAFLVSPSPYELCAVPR

The target of assay [8] is human CYP2A6, CYP2A6 (gene 1548) (UniProt P11509). Briefly: NVS_ADME_hCYP2A6: NovaScreen (NVS) CYP450-related Enzyme Activity (ADME) Assay for human CYP2A6 (AID 2283099; active = hit-call score of the fitted dose curve at least 0.9, where 1 is the maximum). A digest of the protocol: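 Recombinant human CYP2A6 from insect cells was incubated with chemical for 0.5 h and activity read by fluorescence. Single-concentration duplicates at 10 uM preceded concentration-response testing to 20 uM, with activity referenced to acetonitrile.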
Sequence of human CYP2A6, CYP2A6 (gene 1548) (P11509 whole entry, looked up): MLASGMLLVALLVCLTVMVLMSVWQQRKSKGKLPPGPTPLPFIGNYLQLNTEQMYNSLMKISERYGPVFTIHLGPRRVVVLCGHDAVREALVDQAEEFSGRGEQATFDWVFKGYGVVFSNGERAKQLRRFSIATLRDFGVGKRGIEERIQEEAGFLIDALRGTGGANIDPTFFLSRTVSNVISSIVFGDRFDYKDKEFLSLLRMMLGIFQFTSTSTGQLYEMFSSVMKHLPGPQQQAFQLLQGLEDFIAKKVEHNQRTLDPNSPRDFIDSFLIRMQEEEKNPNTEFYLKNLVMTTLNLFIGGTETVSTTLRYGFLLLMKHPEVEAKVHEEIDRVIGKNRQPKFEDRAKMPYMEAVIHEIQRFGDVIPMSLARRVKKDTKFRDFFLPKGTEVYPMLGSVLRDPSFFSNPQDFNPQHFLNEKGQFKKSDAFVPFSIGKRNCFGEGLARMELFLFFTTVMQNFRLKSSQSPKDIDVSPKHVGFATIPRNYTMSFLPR

Assay [9] has as its target human CYP1A2, CYP1A2 (gene 1544) (UniProt P05177). Nature of the assay: NVS_ADME_hCYP1A2: NovaScreen (NVS) CYP450-related Enzyme Activity (ADME) Assay for human CYP1A2 (AID 2283102; active = hit-call score of the fitted dose curve at least 0.9, where 1 is the maximum;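 note: potency for inhibition since loss of fluorescence marks reduced CYP1A2 activity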). A digest of the protocol:
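Compounds were tested at 10 uM in duplicate against recombinant CYP1A2 produced in insect cells. Enzyme activity was measured by fluorescence 0.5 h after dosing, with loss of signal versus acetonitrile control. Active compounds were re-tested in concentration series.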

Assay [10] concerns the target human CYP19A1, CYP19A1 (gene 1588) (UniProt P11511). Briefly: NVS_ADME_hCYP19A1: NovaScreen (NVS) CYP450-related Enzyme Activity (ADME) Assay for human CYP19A1 (AID 2283098; active = hit-call score of the fitted dose curve at least 0.9, where 1 is the maximum;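 for AC50: potency for inhibitors seen as loss of fluorescent enzyme signal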). A digest of the protocol:
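Primary testing was in duplicate at a single 10 uM concentration, with actives followed up in concentration-response series. Fluorescence read-out of recombinant enzyme activity at 0.5 h, cell-free. Acetonitrile was the negative-control baseline.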

Sequence of human CYP1A1, CYP1A1 (gene 1543) (P04798 whole entry, looked up): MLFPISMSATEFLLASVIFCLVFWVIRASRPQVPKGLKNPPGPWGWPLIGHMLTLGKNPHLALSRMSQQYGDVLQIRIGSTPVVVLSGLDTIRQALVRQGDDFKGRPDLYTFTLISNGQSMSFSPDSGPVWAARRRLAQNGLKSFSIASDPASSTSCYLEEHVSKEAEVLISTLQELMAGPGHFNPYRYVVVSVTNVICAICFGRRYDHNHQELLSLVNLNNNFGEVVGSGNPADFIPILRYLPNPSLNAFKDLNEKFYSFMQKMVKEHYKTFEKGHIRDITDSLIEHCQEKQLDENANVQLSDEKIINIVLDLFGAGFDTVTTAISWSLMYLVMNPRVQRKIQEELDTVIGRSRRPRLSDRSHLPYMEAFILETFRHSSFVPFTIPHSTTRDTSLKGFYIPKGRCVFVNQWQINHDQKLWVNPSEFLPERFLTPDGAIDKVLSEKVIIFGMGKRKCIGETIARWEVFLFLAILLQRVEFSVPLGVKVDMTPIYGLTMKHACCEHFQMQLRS
Sequence of human CYP2B6, CYP2B6 (gene 1555) (P20813 whole entry, looked up): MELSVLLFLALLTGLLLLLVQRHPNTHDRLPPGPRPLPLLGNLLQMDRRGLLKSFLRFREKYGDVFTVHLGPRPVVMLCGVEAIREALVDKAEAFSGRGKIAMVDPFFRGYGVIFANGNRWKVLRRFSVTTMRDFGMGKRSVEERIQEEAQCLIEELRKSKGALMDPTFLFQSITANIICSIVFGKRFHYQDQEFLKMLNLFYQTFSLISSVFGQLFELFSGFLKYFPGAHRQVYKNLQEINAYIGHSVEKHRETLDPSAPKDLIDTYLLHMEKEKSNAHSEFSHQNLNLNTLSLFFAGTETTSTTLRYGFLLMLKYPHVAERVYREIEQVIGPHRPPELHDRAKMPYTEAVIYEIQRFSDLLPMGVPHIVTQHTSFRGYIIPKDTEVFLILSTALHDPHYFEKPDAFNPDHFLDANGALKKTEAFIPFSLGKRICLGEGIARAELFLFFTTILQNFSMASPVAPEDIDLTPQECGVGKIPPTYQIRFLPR
Sequence of human CYP19A1, CYP19A1 (gene 1588) (P11511 whole entry, looked up): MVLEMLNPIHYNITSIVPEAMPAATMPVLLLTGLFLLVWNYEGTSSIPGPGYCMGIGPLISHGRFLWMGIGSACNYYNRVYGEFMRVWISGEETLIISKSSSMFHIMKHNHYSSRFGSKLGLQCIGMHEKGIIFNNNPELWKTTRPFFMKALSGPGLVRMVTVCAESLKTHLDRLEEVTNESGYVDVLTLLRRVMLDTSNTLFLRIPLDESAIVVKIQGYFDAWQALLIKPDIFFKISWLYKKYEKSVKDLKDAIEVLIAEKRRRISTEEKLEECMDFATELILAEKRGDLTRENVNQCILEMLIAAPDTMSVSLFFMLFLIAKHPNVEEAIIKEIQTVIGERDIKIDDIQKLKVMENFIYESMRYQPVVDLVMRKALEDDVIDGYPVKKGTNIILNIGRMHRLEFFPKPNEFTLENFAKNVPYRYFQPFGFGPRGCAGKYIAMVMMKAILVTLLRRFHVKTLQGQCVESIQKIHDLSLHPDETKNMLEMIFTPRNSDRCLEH
Sequence of human CYP1A2, CYP1A2 (gene 1544) (P05177 whole entry, looked up): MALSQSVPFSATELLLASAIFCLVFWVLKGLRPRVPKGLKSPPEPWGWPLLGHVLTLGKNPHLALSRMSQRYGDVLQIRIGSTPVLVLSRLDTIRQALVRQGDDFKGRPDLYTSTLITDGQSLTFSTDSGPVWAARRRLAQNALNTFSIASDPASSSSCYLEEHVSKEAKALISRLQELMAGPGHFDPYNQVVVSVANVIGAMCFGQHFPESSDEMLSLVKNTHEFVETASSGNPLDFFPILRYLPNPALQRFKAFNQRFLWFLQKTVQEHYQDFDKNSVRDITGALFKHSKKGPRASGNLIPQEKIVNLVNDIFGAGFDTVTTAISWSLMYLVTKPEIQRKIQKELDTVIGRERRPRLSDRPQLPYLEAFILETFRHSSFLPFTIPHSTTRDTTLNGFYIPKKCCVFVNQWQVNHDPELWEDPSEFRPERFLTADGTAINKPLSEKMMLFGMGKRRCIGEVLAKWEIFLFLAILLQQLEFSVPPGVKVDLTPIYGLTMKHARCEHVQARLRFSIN

The term AC50 denotes the concentration at which the activity in the assay is half-maximal. Turning to `Cc1oc2c(NC(=O)c3c(Cl)cccc3Cl)cccc2c1C(C)(C)O`, the AC50 was 14.2 µM (active) in assay [1], 20.6 µM (active) in assay [3], 25.3 µM (active) in [4] and 2.39 µM (active) in assay [5]. Besides, in assay [2], the outcome was inactive.

`CCCC(=O)OCCC(C)C`: the result in assay [1], in assay [2], in [3] and in [4] was inactive.

With `CCN(Cc1cccnc1)C(=O)c1cccc(Cl)c1[C@]1(C)C(=O)N(Cc2ccc(OC)cc2OC)c2ccc(Cl)cc21`, the result in assay [1], in assay [5], in assay [6] and in assay [7] was inactive. Besides, the AC50 is 3.93 µM (active) in assay [2], 7.09 µM (active) in assay [3] and 5.81 µM (active) in [4].

In the case of `CC(O)CC(C)(C)O` (stereo not drawn), the result in [1], in assay [2] and in assay [4] was inactive.

For the compound `COc1ccc2cc(S(=O)(=O)N[C@H](CC(=O)N[C@H](Cc3ccc(CN4[C@H](C)CCC[C@@H]4C)cc3)C(=O)N(C)C(C)C)c3ccc4c(c3)OCO4)ccc2c1`, the AC50 is 14.6 µM (active) in assay [1]; 14.8 µM (active) in [2]; 12 µM (active) in assay [3]; 17.3 µM (active) in assay [4]; 0.305 µM (active) in [7]. Moreover, in assay [5], the compound was classed as inactive.

Turning to `O=C(O)c1ccccc1-n1cc(C(=O)O)c(=O)c2cc(Nc3c(F)cc(F)cc3Cl)c(Cl)cc21`, the outcome in [1], in [2], in [3] and in assay [4] was inactive.

Regarding `O=C(O)c1ccccc1C(=O)OCc1ccccc1`, the result in assay [1], in [2] and in assay [4] was inactive.

As for `O=c1c(-c2ccc(O)cc2)coc2cc(O)cc(O)c12`, the concentration at half-maximal activity (AC50) in [1], in assay [2] and in [4] was 20 µM (active) in each case. For the same compound, the compound was called inactive in assay [6].

For `CCCCCc1ccc(N)cc1`, the outcome in assay [1], in assay [2] and in assay [4] was inactive.

Take `CCCCCCCCCCCC[N+](C)(C)C`: the AC50 is 20 µM (active) in assay [1], 6.09 µM (active) in assay [3], 25.8 µM (active) in assay [4] and 7.58 µM (active) in [7].

For the compound `COCC(C)OCC(C)OCC(C)O` (stereo not drawn), the result in assay [1], in assay [2] and in assay [4] was inactive.

On to `O=c1[nH]sc2ccccc12`, for which the AC50 in assay [1] is 3.66 µM (active); in assay [2] it was 23.2 µM (active); in [4], 26.8 µM (active); in assay [5], 5.11 µM (active); in assay [6], 0.721 µM (active).

As to `CCOC(=O)O[C@H](C)OC(=O)c1ccc2c(c1)cc(C(=O)NC1CCN(C(C)C)CC1)n2Cc1cc(-c2ccc(Cl)s2)on1`, the AC50 is 2.82 µM (active) in assay [1], 6.18 µM (active) in assay [2], 6.18 µM (active) in assay [4] and 13.7 µM (active) in assay [9]. Further, the call in assay [8] was inactive.

`Cc1c2ccccc2c(C)c2c1ccc1ccccc12`: the AC50 in assay [1] is 34 µM (active); in assay [2], 26.4 µM (active); in [4], 29.1 µM (active); in [9], 4.33 µM (active).

As for `NCc1cccc(C2CCN(C(=O)c3ccc(C#Cc4ccccc4F)o3)CC2)c1`, the half-maximal activity concentration (AC50) in [1] is 11.9 µM (active); in [2], 15.8 µM (active); in assay [4], 15.2 µM (active); in assay [8] it was 17.9 µM (active); in assay [5], 7.2 µM (active); in assay [6], 5.71 µM (active). Moreover, the AC50 in assay [9] was 6.43 µM (active); in assay [7], 6.76 µM (active).

In the case of `CN(C)c1ccc(C(=C2C=CC(=[N+](C)C)C=C2)c2ccc(N(C)C)cc2)cc1`, the AC50 in [1] is 5.83 µM (active); in assay [2], 0.148 µM (active); in [4], 7.53 µM (active); in assay [5] it was 2.02 µM (active); in assay [6] it was 6.7 µM (active); in assay [9], 6.67 µM (active). Moreover, the AC50 in [7] was 2.86 µM (active).

`CC(C)(O)c1ccc(CNC(=O)c2cccnc2Oc2ccc3nonc3c2)cc1`: the outcome in [1], in assay [2] and in [4] was inactive.

Turning to `COc1cc(C(=O)NC2CCN(C)CC2)ccc1Nc1ncc2c(n1)N(C1CCCC1)CC(F)(F)C(=O)N2C`, the AC50 in assay [1] was 13.8 µM (active); in [2], 10.2 µM (active); in assay [4] it was 18.6 µM (active).

On to `CC1=CC(=O)/C(=C(/C)O)C(=O)O1`, for which the result in [1], in [2], in assay [4] and in assay [10] was inactive.

In the case of `CN(C)C(=O)C1(N2CCCCC2)CCN(CC[C@@]2(c3ccc(Cl)c(Cl)c3)CN(C(=O)c3ccccc3)CCO2)CC1`, the AC50 in assay [1] was 15.4 µM (active); in assay [2] it was 12 µM (active); in assay [4], 14 µM (active); in assay [7], 4.97 µM (active).

Regarding `O=C(O)Cc1cc(I)c(Oc2ccc(O)c(I)c2)c(I)c1`, the outcome in assay [1], in [2], in assay [4] and in [10] was inactive.

As to `c1ccc2n[nH]nc2c1`, the outcome in [1], in assay [2] and in assay [4] was inactive.

Regarding `Cc1cn([C@H]2C[C@H](N=[N+]=[N-])[C@@H](CO)O2)c(=O)[nH]c1=O`, the result in assay [1], in assay [2] and in assay [4] was inactive.

As to `CCCCCCCCCCCO`, in assay [1], the AC50 was 33.1 µM (active). Also, the outcome in [2] and in assay [4] was inactive.

Take `CCCOC(=O)c1cc(O)c(O)c(O)c1`: the result in assay [1], in [2] and in assay [4] was inactive.

On to `C[C@]12CC[C@@H]3c4ccc(O)cc4CC[C@H]3[C@@H]1CC[C@H]2O`, for which the outcome in [1], in assay [2] and in assay [10] was inactive. In addition, the AC50 in [4] is 12.1 µM (active); in assay [10], 10 µM (active).

In the case of `O=C1CCC(C2CCCCC2)CC1`, the outcome in [1], in [2], in assay [4] and in assay [10] was inactive. In assay [10], the AC50 is 11.6 µM (active).

For the compound `CC(C)(C)c1csc(-c2cc3cc(OCc4ccccc4CC(=O)O)ccc3o2)n1`, the outcome in assay [1] was inactive. In addition, the AC50 was 15.5 µM (active) in assay [2] and 20 µM (active) in [4].
